Columns and labels:
Assay in all cases: PBM binding z-score (relative to random genomic background probes); higher = stronger binding; sequences stand for … in GC…GCGATTGACAGCGTAGAATGAAGG
[1] = system: PPARg:RXRa DBDmut IVT, anti-RXR (DBD mutation: RXRa K156A/R161A, NR concentration 270 nM, RXRa partner concentration 90 nM)
How it was run: (§1)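 Scanned fluorescence from custom Agilent 4×180K protein-binding microarrays was regression-normalized. Binding z-scores use random background probes as reference. Ligand-free nuclear receptor dimers were incubated on the arrays for 1 h and detected with antibodies against each partner (one per run).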

[2] = system: PPARg:RXRa IVT, anti-PPARg (NR concentration 270 nM, RXRa partner concentration 90 nM)
How it was run: as §1

[3] = system: PPARg DBDmut:RXRa IVT, anti-PPARg (DBD mutation: PPARg1 K132A/R137A, NR concentration 270 nM, RXRa partner concentration 90 nM)
How it was run: as §1

[4] = system: PPARg DBDmut IVT, anti-PPARg (DBD mutation: PPARg1 K132A/R137A, NR concentration 270 nM)
How it was run: as §1

[5] = system: PPARg homodimer (NR concentration 180 nM)
How it was run: as §1

[6] = system: PXR:RXRa (NR concentration 270 nM, RXRa partner concentration 90 nM)
How it was run: as §1

[7] = system: PXR homodimer (NR concentration 270 nM)
How it was run: as §1

[8] = system: RARa:RXR (NR concentration 270 nM, RXRa partner concentration 90 nM)
How it was run: as §1

[9] = system: RARa homodimer (NR concentration 270 nM)
How it was run: as §1

[10] = system: RARb:RXRa (NR concentration 270 nM, RXRa partner concentration 90 nM)
How it was run: as §1

| Sequence | PBM binding z-score [1] | PBM binding z-score [2] | PBM binding z-score [3] | PBM binding z-score [4] | PBM binding z-score [5] | PBM binding z-score [6] | PBM binding z-score [7] | PBM binding z-score [8] | PBM binding z-score [9] | PBM binding z-score [10] |
| --- | --- | --- | --- | --- | --- | --- | --- | --- | --- | --- |
| ATATGTAGGTTAGCTGGGGTGATTCAGACTAGGC | 6.78 | 5.76 | 1.88 | 1.63 | 1 | 1.55 | 0.409 | 1.31 | 1.29 | 1.07 |
| CCTCGGAGGACAACAGGGGGTCAGAGCTGCCAGA | -0.238 | 1.33 | 0.527 | 1.03 | 1.56 | 3.18 | 0.0814 | 3.3 | 0.607 | 2.71 |
| GGAACGAGGGCATTGGAGTTGATAGCATGGCGAT | 3.13 | 1.96 | -0.193 | -0.133 | 0.272 | 2.48 | 0.836 | 0.409 | -0.598 | 1.72 |
| CCTCGGAGGACAACAGGAGTTCAGAGCTGCCAGA | -0.298 | -1 | -2.34 | -1.22 | 0.513 | 1.92 | 1.78 | 0.366 | 0.371 | 1.67 |
| ACTAGTTGGTTAGCTGAGGTCACACACAATTCGG | 0.671 | 2.34 | 0.586 | 0.524 | 3.15 | 5.03 | 2.31 | 4.59 | 1.66 | 3.06 |
| GCAGACAGCTGAAACGCAGGTAACTCAGGGTGGC | -0.593 | -0.619 | -0.401 | -0.834 | -1.24 | -0.942 | -0.526 | -0.648 | -0.637 | -0.402 |
| CCTGATAGGTCAATGGTCAGCTAAAGCAGCTCGC | 3.36 | 3.31 | -0.515 | -0.301 | 2.74 | 2.07 | 0.0154 | 2.95 | 0.334 | 4.06 |
| GCGACTGGGGCATCAGCAGGTTACCCTAACTTAA | 3.51 | 2.87 | -0.922 | -0.0321 | 0.248 | 0.197 | -0.267 | 0.596 | -0.765 | 0.794 |
| CCTTGGAGGACAACAGGAGGTCAGAGCTGCCAGA | 1.07 | 1.27 | -1.18 | -0.193 | 1.41 | 1.97 | 0.462 | 2.33 | 0.276 | 2.83 |
| TCTATTAGTTGTTTAGGGCAACCGAAACAGCGGA | 1.98 | 1.19 | 1.27 | 0.951 | 0.794 | 0.621 | 0.33 | 0.698 | 1.2 | 1.13 |
| GCGACTGGGTCAAAGCAGGTTACCATAAGGTTGG | 5.8 | 6.15 | 0.18 | 0.407 | 1.75 | 3.55 | -0.492 | 3.29 | -0.492 | 3.19 |
| CCTCGTTGGTCAGGAGGTCACACACCGGATATGA | 0.408 | 2.72 | 0.14 | 0.13 | 3.05 | 4.26 | 0.821 | 4.73 | 1.57 | 3.75 |
| ACTAGTTGGTCAGCTGAGGTCACGCACAATTCGG | 1.52 | 3.03 | 0.779 | -0.0173 | 2.43 | 5.57 | 1.08 | 4.84 | 0.816 | 4.04 |
| TCTCGGAGGACACGAAAGGTCAAAGCTCGACATC | 1.72 | 2.11 | -0.166 | -0.0155 | 3.27 | 5.39 | 1.21 | 5.48 | 1.41 | 4.55 |
| CCGACTGGTGCATAAGGTTACCATAAGCCAGCCC | -0.572 | -0.302 | -0.529 | -1.4 | 0.502 | 0.475 | -0.018 | 1.18 | 0.243 | 0.928 |
| CAAACTGGGTCACCGGAAGGTCAAAGTCCGCATG | 8.13 | 8.83 | 1.41 | 0.892 | 6.19 | 5.57 | 1.27 | 6.73 | 0.623 | 4.9 |

| Sequence | PBM binding z-score [1] | PBM binding z-score [2] | PBM binding z-score [3] | PBM binding z-score [4] | PBM binding z-score [5] | PBM binding z-score [6] | PBM binding z-score [7] | PBM binding z-score [8] | PBM binding z-score [9] | PBM binding z-score [10] |
| --- | --- | --- | --- | --- | --- | --- | --- | --- | --- | --- |
| ATATGTAGGTTAGCTGGGGTCGTTCAGACTAGGC | 6.38 | 6.16 | 1.24 | 1.41 | 0.751 | 4.69 | 1.3 | 2.76 | 0.512 | 1.51 |
| CAAACTAGGTCGAGAGGTCAAAGTCCGCTTCCCG | 5.89 | 6.2 | 0.871 | -0.159 | 2.68 | 5.25 | 1.9 | 5.44 | 1.21 | 4.24 |
| CCTTACGGGTCACGAGGTTATAGCGCGACGAGCG | 3.89 | 5.36 | 1.53 | 2.01 | 3.21 | 4.57 | 0.486 | 6.3 | 1.06 | 4.56 |
| TCAGACAGGTGAAGGTAACTCAGGTACGCAGTCG | 2.78 | 1.13 | 0.341 | -0.339 | 0.564 | 0.641 | 0.447 | 0.878 | 0.775 | 1.18 |
| CCTGCTAGGTCATGGTCACCTAATCTACAGTATG | 5 | 5.09 | 0.83 | 0.207 | 1.89 | 1.82 | -0.294 | 2.75 | -0.115 | 3.98 |
| CGTCCAAGGTCATAGGAGGTGAGTGAAGACAGAT | 2.78 | 4.36 | 0.426 | 0.754 | 2.6 | 4.84 | 1.4 | 4.65 | 0.644 | 5.24 |
| GCGCCTGGGGCAAAGCAGGTTACCATAAGGTTGG | 0.355 | -0.0318 | -1.1 | -1.44 | -0.5 | 0.277 | -0.671 | 0.359 | -0.592 | 1.02 |
| AGTCAAAGTTCAGGACGAGGTAACGGAAAGCACG | -0.203 | 2.06 | 0.787 | 0.337 | 2.37 | 2.66 | 1.31 | 2.62 | 0.344 | 4.22 |
| CCTAATTGGTCAAGGTCACACACGCTATAGGTAC | 2.69 | 3.49 | 1.13 | 1.42 | 3.47 | 4.32 | 1.9 | 4.28 | 2.79 | 4.22 |
| CCGCCTGGGGCAGAAAGGTTACCATACCATCCGG | -0.75 | -0.444 | -1.12 | -1.51 | 0.297 | 0.861 | -0.276 | 1.49 | -0.241 | 1.83 |
| GGAACGAGGGCAAGTAGATAGCAGAGTTTGATGG | 3.61 | 2.59 | -0.498 | -0.505 | -0.0596 | 0.344 | 0.589 | 0.247 | -0.258 | 2.46 |
| ATTGAAAGGTCGAAGGTGAGTATACCCACCCGAA | 0.108 | 2.82 | 1.09 | 0.602 | 2.51 | 3.15 | 0.394 | 4.57 | 0.818 | 3.83 |
| CGTCAAAGTTCAACTAAGGTAACGTAAAGCACGC | 0.3 | 2.33 | 1.23 | 0.815 | 2.8 | 5.69 | 3.56 | 4.67 | 2.05 | 5.43 |
| TTACCAAGGTGAGCTGAGGTCGTTGTTCCAACTC | 1.27 | 2.01 | -0.911 | -0.688 | -0.161 | 5 | 0.345 | 2.16 | -0.978 | 1.79 |
| AGAATGAGGTTATACGTAGATCAGGTAAGAAAGT | 4.3 | 2.28 | 1.26 | 0.947 | 0.811 | 1.23 | 0.571 | 2 | 0.262 | 1.52 |
| CTACCAAGGTGAACAAGGTAGTTGATTACTATTC | 2.65 | 2.48 | 0.56 | 0.814 | 0.0631 | 0.0464 | -0.0276 | 0.456 | -0.151 | 1.53 |
